Screens from PubChem BioAssay.
Shown are actives, neighbours in structure and some others; about 2.6% of the full set was active somewhere.
HSP90 refold inh: blocks HSP90-mediated luciferase refolding in reticulocyte lysate | Rabbit reticulocyte lysate, luciferase refolding luminescence, 3 h | inhibition, % at 5.6 µM | 0.91% of 290,000 active | AID 1789;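 active = inhibition above the screen-wide mean plus 3 SD, computed separately per campaign, cut at about 16% in these data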;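 also: 0% = DMSO wells and 100% = 60 µM geldanamycin wells; inhibitors lower the luminescence because luciferase stays unfolded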
EBV LMP1 NFkB: inhibitors of Epstein-Barr LMP1-induced NF-kappaB reporter; LMP1-induced NF-kappaB luciferase reporter cells, luminescence; inhibition, % at 12.5 µM; 0.69% of 350,000 active; AID 504558; in the data active = inhibition above about 41%; inconclusive = no clear call, values can overlap the other calls;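 also: 0% = neutral control wells and 100% = reference inhibitor control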
LGR2 antag: inhibitors of bursicon-induced Drosophila LGR2 receptor cAMP signaling; 0.35% of 380,000 active; HEK293 LGR2, CRE-luciferase, bursicon-stimulated, 4 h; AID 720647; inhibition, % at 9.99 µM;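 active = drop in luminescence signal, shown as inhibition above about 50% in the replicate tests, limit read from the data, passing the limit was not always enough; inconclusive = probably only some replicates passing the limit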;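 also: agonist challenge used bursicon conditioned medium at about half maximal strength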
TROY signal inh: blocks TROY-dependent signaling in reporter cells. Q293 LMP1-TROYcd NF-kB luciferase reporter, 4 h. inhibition, % at 10 µM. 0.98% of 360,000 active. AID 1347056;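 active = compounds whose plate-normalised and pattern-corrected inhibition of the luciferase reporter signal at the single screening dose is 50% or more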
TWEAK Fn14 block: TWEAK-Fn14 signaling inhibition; TWEAK-stimulated Fn14 reporter cells, luciferase luminescence, 8 h; AID 1159606; 2% of 360,000 active; inhibition, % at 10 µM; in the data active = inhibition above about 50%
aDG glyco act: alpha-DG glycosylation activation. Pro5-aDG cells, alpha-DG glycosylation AlphaScreen (IIH6); 0% Pro5, 100% B10-LARGE cell signal. 0.22% of 360,000 active. activation, % at 10 µM. AID 624168;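 active = activation of at least 8% versus controls, or a plate z-score of at least 8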;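 also: Pro5 are CHO cells carrying HIG-tagged alpha-DG that lacks glycosylation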
HSP90 inh confirm: confirmation of HSP90 inhibitors. AID 1846. rabbit reticulocyte lysate, luciferase refolding luminescence, 3 h. 64% of 2,300 active. shares compounds with HSP90 refold inh. inhibition, % at 5.9 µM; in the data active = inhibition above about 18%;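 also: 0% = vehicle wells and 100% = reference inhibitor wells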
FLuc counter: firefly luciferase inhibition, HSP90 counter-screen; 48% of 2,300 active; inhibition, % at 5.9 µM; shares compounds with HSP90 refold inh; AID 1847; purified native firefly luciferase, luminescence;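 active = inhibition above the mean inhibition of all tested sample wells plus 3 SD, cut at about 10% in these data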;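 also: 0% = DMSO with luciferase and 100% = wells lacking luciferase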
Target sequence (P08659 whole entry, looked up): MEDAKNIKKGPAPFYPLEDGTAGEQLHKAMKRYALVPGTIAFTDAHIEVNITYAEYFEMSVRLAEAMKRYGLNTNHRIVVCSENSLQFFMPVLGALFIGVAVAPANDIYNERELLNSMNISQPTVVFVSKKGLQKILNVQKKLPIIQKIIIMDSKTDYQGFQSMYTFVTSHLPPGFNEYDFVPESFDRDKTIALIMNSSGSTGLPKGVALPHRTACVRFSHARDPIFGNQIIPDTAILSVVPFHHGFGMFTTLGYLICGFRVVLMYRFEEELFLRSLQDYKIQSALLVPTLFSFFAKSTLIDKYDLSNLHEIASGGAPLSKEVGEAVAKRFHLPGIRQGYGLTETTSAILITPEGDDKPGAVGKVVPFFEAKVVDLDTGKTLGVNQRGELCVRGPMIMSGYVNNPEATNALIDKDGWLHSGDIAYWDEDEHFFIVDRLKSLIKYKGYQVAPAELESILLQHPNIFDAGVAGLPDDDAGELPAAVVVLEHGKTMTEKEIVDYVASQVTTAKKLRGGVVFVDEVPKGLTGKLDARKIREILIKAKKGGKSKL
Starred values were filed as active, the others as inactive; ? = inconclusive; . = no result given.

SMILES	HSP90 refold inh	EBV LMP1 NFkB	LGR2 antag	TROY signal inh	TWEAK Fn14 block	aDG glyco act	HSP90 inh confirm	FLuc counter
CO[C@H](C(=O)N(C)C[C@H]1OCc2ccccc2-c2c(n(C)c3ccccc23)C(=O)N([C@@H](C)CO)C[C@@H]1C)c1ccccc1	.	.	3	.	.	.	.	.
COc1ccc(C[C@H]2CN3C(=NC[C@@H]3C(C)C)N2CCNC(=O)CCC2CCCCC2)cc1	6	-5	-28	9	-11	0	.	.
O=C(/C=C/c1ccc2c(c1)OCO2)Nc1nncs1	2	.	-45	-23	10	0	.	.
Cc1ccc(/C=C/c2nc3ccccc3s2)s1	46*	43*	.	76*	86*	0	80*	74*
CO[C@@H]1CN(C)C(=O)c2cc(NC(=O)C3CC3)ccc2OC[C@H](C)N(Cc2ccncc2)C[C@H]1C	.	.	15	.	.	.	.	.
N#C/C(=C\c1ccccc1C(F)(F)F)C(=O)Nc1ccccc1	-4	8	19	-69	-82	0	.	.
CC(C)NC(=O)N(C)C[C@H]1Oc2c(cccc2N(C)C)C(=O)N([C@@H](C)CO)C[C@H]1C	.	.	3	.	.	.	.	.
O=c1oc2ccc(Cl)cc2nc1/C=C(\O)c1cccs1	63*	3	-42	-40	5	0	79*	-11
C[C@@H]1CN([C@@H](C)CO)S(=O)(=O)c2ccc(-c3cccnc3)cc2O[C@H]1CN(C)Cc1cncnc1	.	.	-13	.	.	.	.	.
COc1ccc(-c2cnc(SCC(=O)Nc3ccc4c(c3)OCO4)n2Cc2ccco2)cc1	9	-4	.	28	25	4	.	.
Cc1ccc(C)c(N2CCN(C(=O)c3ccc(CS(=O)Cc4ccc(Cl)cc4)o3)CC2)c1 (configuration not stated)	-1	10	12	27	17	0	.	.
CC(C)c1ccc(/C=C2\SC(N3CCCC3)=NC2=O)cc1	19*	11	-9	32	46	2	4	3
O=C(Nc1ccc2ccccc2c1)c1ccc(Cl)cc1Cl	17*	-47	-4	9	24	0	37*	20*
COc1ccc(/C=C/C(=O)Nc2ccc(C(C)=O)cc2)cc1S(=O)(=O)N1CCOCC1	.	-2	-3	-7	5	0	.	.
O=C(O)CCCCCn1c(SCC(=O)N2CCCC2)nc2ccsc2c1=O	64*	-1	7	-5	7	0	5	-4
COc1cc(SC)ccc1C(=O)Nc1nc2ccccc2[nH]1	99*	96*	105*	84*	100*	0	97*	92*
O=C(Cc1ccccn1)NCC[C@@H]1CC[C@H](NS(=O)(=O)c2ccc(Cl)cc2)[C@@H](CO)O1	.	.	-1	.	.	.	.	.
Cc1sc(NC(=O)/C=C/C(=O)O)c(C(N)=O)c1-c1ccc(C(C)(C)C)cc1	-5	4	-17	-46	-17	1	.	.
CN(C)c1ccc(CNc2nc3ccccc3s2)cc1	48*	.	.	.	.	.	73*	57*
CC(C)(C)c1ccc(OCC(=O)Nc2ccc(-c3nc4cccnc4o3)cc2)cc1	2	-10	-44	24	-22	0	.	.
CCCC(=O)Nc1ccc(Cl)c(-c2nc3ncccc3o2)c1	23*	3	-6	-45	-17	0	-7	-11
COc1ccc2c3c([nH]c2c1)[C@H](CO)N(C(=O)c1ccncc1)CC31CN(C(=O)NC(C)C)C1	.	.	3	.	.	.	.	.
Nc1ncnc2c1ncn2[C@@H]1O[C@H](COP(=O)(O)O)[C@@H](O)[C@H]1O	-2	12	-29	2	-30	0	.	.
COC(=O)C[C@H]1CC[C@@H]2[C@@H](COc3ccc(NC(=O)c4ccc(F)cc4)cc3C(=O)N2C)O1	.	.	6	.	.	.	.	.
CC1(C)Cc2nc3sc4c(SCC(=O)NCc5ccccc5)ncnc4c3cc2CO1	3	13	.	-21	37	0	.	.
SMILES	HSP90 refold inh	EBV LMP1 NFkB	LGR2 antag	TROY signal inh	TWEAK Fn14 block	aDG glyco act	HSP90 inh confirm	FLuc counter
COc1ccc(N(C)C(=O)Nc2ccc3nsnc3c2)cc1	21*	-10	-24	20	8	0	0	-12
Cn1cccc1/C=C1\CCc2ccccc2C1=O	39*	16	60*	24	76*	0	64*	67*
N#Cc1cc2ccccc2nc1N	20*	-10	2	25	23	0	3	-1
CCc1ccc(NC(=O)NNC(=O)c2cc3ccccc3cc2O)cc1	-1	-6	8	-3	-2	0	.	.
Clc1ccccc1/C=C/c1nc(-c2ccccn2)no1	64*	73*	98*	77*	102*	0	86*	83*
Fc1cccc(/C=N/Nc2nncc3ccccc23)c1	29*	-9	12	-33	46	0	51*	41*
Cc1noc(C)c1NC(=O)Nc1ccc2c(c1)CC(=O)N([C@@H](C)CO)C[C@@H](C)[C@@H](CN(C)C(=O)Nc1c(C)noc1C)O2	.	.	-13	.	.	.	.	.
COc1ccc(C(=O)Nc2ccccc2C(=O)N/N=C/c2cccc3ccccc23)cc1	35*	33	.	50	78*	0	80*	51*
O=C(O)c1ccc2nc(-c3ccccc3)sc2c1	95*	11	63*	-12	79*	0	95*	79*
C[C@H](NC(=O)C[C@H]1C=C[C@H](NC(=O)C2CCC2)[C@@H](CO)O1)c1ccccc1	.	.	10	.	.	.	.	.
COc1ccc2c3c([nH]c2c1)[C@H](CO)N(C(=O)C1CCCCC1)CC31CN(Cc2nccs2)C1	.	.	0	.	.	.	.	.
CC(C)N(C(=O)Nc1ccc2nsnc2c1)C(C)C	29*	.	82*	.	.	.	8	-2
CN(C)c1ccc(C2Nc3cccc4cccc(c34)N2)cc1	42*	-9	-25	-41	9	0	37*	-3
C[C@@H]1CN([C@@H](C)CO)C(=O)c2cc(NC(=O)CCC(F)(F)F)ccc2O[C@@H](C)CCCCO[C@@H]1CN(C)Cc1ccc(C(=O)O)cc1	.	.	-11	.	.	.	.	.
O=C(O)c1cccc(-c2nnn(Cc3ccccc3)n2)c1	29*	-12	.	-54	-13	0	35*	41*
O=C(CSc1nc2ccccc2c(=O)n1NC(=O)c1ccccc1)c1ccccc1	36*	-9	.	23	7	0	10	-2
O=C(O)c1ccc(N/N=C2/CCCc3ccccc32)cc1	18*	-17	-55	-41	4	0	2	-6
